Screens deposited in PubChem by National Center for Advancing Translational Sciences (NCATS).
This is a sample that favours compounds with a hit; in the whole collection about 12% have one here.
CHX counter: affects cycloheximide protein synthesis inhibition readout, counter-screen. cell reporter, cycloheximide protein synthesis inhibition counterscreen. max response, %. 300,000 tested, 12% active; in the data active = max response mostly above about 13%, no sharp cut-off; inactive = mostly below about 14%; also: read at 38.3 µM for the half of the compounds with a filed dose; 0% is about no effect
MARV entry inh: Marburg virus entry inhibition; Marburg virus pseudotyped entry inhibition, cell reporter; Potency, µM (doses to about 37.8 µM), for the others: top-dose activity change, negative = inhibition, actives largely listed as inhibitors; 300,000 tested, 1.8% active; calls by dose curve; tested in HEK293 cells; also: potency is read from the fitted curve at half-maximal effect; % is scaled to controls: 0 for no effect and ±100 for the full control effect
Lassa entry inh: Lassa virus entry inhibition; Lassa virus pseudotype entry inhibition, cell reporter; Potency, µM (doses to about 37.9 µM), for inactives: at the highest dose activity change, negative = inhibition, actives largely listed as inhibitors; 300,000 tested, 1.2% active; AID 540256; calls by dose curve; tested in HEK293 cells; also: potency is read from the fitted curve at half-maximal effect; % is scaled to controls: 0 for no effect and ±100 for the full control effect; nearly all actives have a fitted effect of over 50% in size
Shiga toxin inh: blocks Shiga toxin action in Vero cells; Vero cells, Shiga toxin protein synthesis inhibition reporter; inhibition, % at 38.7 µM; 290,000 tested, 9.2% active; in the data active = inhibition mostly above about 28%, no sharp cut-off; inactive = mostly below about 43%; also: 0% is about no effect
* marks the source's active call; other numbers are inactive results; ? = inconclusive; nt = no result given; [ ] = dose if it differs, or a comment.

SMILES | CHX counter | MARV entry inh | Lassa entry inh | Shiga toxin inh
O=C(N/N=C/c1cccc(O)c1)c1ccc(COc2cccc3cccnc23)cc1 | 21* | nt | nt | 35*
c1ccc2oc(-c3ccc4nc[nH]c4c3)nc2c1 | 39* | ? | 0% | 75*
CCC1CCCCN1c1nc(-c2ccncc2)nc2ccccc12 (centres undefined) | -5 | 9.2µM* | ? | -20
CCN(CC)c1cc(C)c2cc(NC(=O)c3cccs3)ccc2n1 | 23* | ? | ? | 40
CC(=O)N1CCOc2ccc(S(=O)(=O)NCC3CCC(C(=O)Nc4ccc(C)cn4)CC3)cc21 (centres undefined) | -10 | ? | ? | -6
COc1ccc(-c2noc(C3CCCN(C(=O)c4ccccc4)C3)n2)cc1 (centres undefined) | 32* | nt | nt | 43*
Oc1ccc(/C=N/NP(=S)(c2ccccc2)c2ccccc2)cc1 | 2 | ? | -8% | 4
CCC/C=N/NC(=O)c1ccccc1O | 18* | ? | 0%[46.1 µM] | 47*
O=C(Nc1cccnc1)c1cc(F)c(F)cc1Cl | -6 | 0%[46.1 µM] | -18%[46.1 µM] | -5
O=C(C1CCCN(S(=O)(=O)c2ccccc2)C1)N1CCCCC1 (centres undefined) | 3 | nt | nt | 17
N/C(=N\OC(=O)c1ccc(Cl)cc1[N+](=O)[O-])c1cccnc1 | 44* | ? | 13%[46.1 µM] | 56*
CCc1ccc(NC(=O)C2CCC(CNC(=O)[C@@H]3Cc4ccccc4CN3)CC2)cc1 (some centres undefined) | 27* | nt | nt | -1
O=C(NCc1ccco1)c1nc(-c2ccc(F)cc2)no1 | 8 | ? | ? | 41*
Cc1cccc(NC(=S)Nc2ccccn2)c1 | 33* | ? | -25%[46.1 µM] | 62*
COc1cccc(-n2c(O)c(C=Nc3c(C)n(C)n(-c4ccccc4)c3=O)c(=O)[nH]c2=O)c1 | -6 | 7% | -2% | -10
O=C(NNc1ccc([N+](=O)[O-])cc1)c1ccccc1F | 25* | 3%[46.1 µM] | 11% | 21
O=C(CSc1ccc(Cl)cc1)N/N=C/c1ccc([N+](=O)[O-])o1 | 14* | nt | nt | 19
N/C(=N\OC(=O)CCCN1C(=O)c2ccccc2C1=O)c1ccc(Br)cc1 | nt | -7% | -15% | nt
Cc1cc(C)n(-c2ccc(C(=O)Nc3sccc3C(N)=O)cc2)n1 | 35* | ? | ? | 47*
Nc1ccc(CNc2ncn[nH]2)cc1 | -2 | nt | nt | -11
O=C(Nc1ccc(N2CCOCC2)c(Cl)c1)c1ccc(Cl)cc1 | 32* | 2% | -11% | 52*
Cc1coc2c(O)cc3c(c12)O[C@@]1(N2CCCCC2)C(=O)NCCC[C@@H]31 | nt | -27% | nt | nt
CN(C)c1ccc(NC(=O)Nc2cccc(Cl)c2)cc1 | 31* | -5% | -11% | 50*
O=S(=O)(Nc1ccc(N2CCCCC2)cc1)c1ccc(F)cc1F | 16* | -6% | 1% | 21
CC(=O)c1ccccc1NC(=O)Cn1c(=O)cnc2ccccc21 | -2 | 2%[46.1 µM] | 2% | -6
SMILES | CHX counter | MARV entry inh | Lassa entry inh | Shiga toxin inh
O=[N+]([O-])c1cccc(-c2ccc(SCc3cccnc3)nn2)c1 | 44* | 12% | 5% | 52
COc1ccccc1NC(C)C(=O)N/N=C/c1ccccc1OCc1cccc(Br)c1 (centres undefined) | 5 | ? | -25% | 30
Cc1ccccc1CC1(CO)CCCN(C(=O)CCCN2CCCCC2=O)C1 (centres undefined) | 17* | 6%[46.1 µM] | -4%[46.1 µM] | 44
Cc1ccc(NC(=O)CN(C)S(=O)(=O)c2cccc3nsnc23)c(C)c1 | nt | -1%[46.1 µM] | -1%[46.1 µM] | nt
CN(C)CCNC(=O)c1ccc(-n2c(-c3ccccc3)cc3c2CCCCC3)cc1 | nt | nt | -10%[46.1 µM] | nt
O=S(=O)(Nc1ccc(N2CCCCC2)cc1)c1cccc2cccnc12 | 7 | -6% | 1% | -3
Clc1ccc(OCc2nnc(-c3ccccc3Br)o2)c(Cl)c1 | 39* | ? | ? | 83*
Cc1nc(NC(=O)c2ccccc2)sc1-c1csc(N)n1 | 29* | ? | 4% | 48*
O=C(CC1SC(=O)N(c2ccccc2)C1=O)Nc1ccccc1 (centres undefined) | 51* | 14% | 1% | 51*
Cc1ccc(OCCn2cc(/C=C/C(=O)O)c3ccccc32)cc1 | -2 | nt | nt | -4
C=CCn1c(COc2ccccc2)nc2ccccc21 | 29* | ? | 0%[46.1 µM] | 44*
CN1CCN(C(=O)c2ccc(CS(=O)(=O)c3c(Cl)cccc3Cl)o2)CC1 | -3 | nt | nt | -2
Cc1nn(Cc2ccc(F)cc2)c(Cl)c1/C=N/NC(=O)c1cccnc1 | 5 | -21% | -1% | 22
CC(=O)N1CCc2cc(C(=O)CN3CCN(c4ccccn4)CC3)ccc21 | 37* | 0%[46.1 µM] | ? | 77*
COc1ccc(-c2noc(CNC(=O)CCN3C(=O)[C@H]4CC=CC[C@H]4C3=O)n2)cc1 | 9 | nt | nt | -2
CCN1C(=O)N(S(=O)(=O)c2ccc(C)cc2)C(c2ccccc2)C(C(=O)OC)=C1C (centres undefined) | nt | 17%[14.2 µM] | nt | nt
Cc1cccc(N2CCN(C(=O)c3cc(S(=O)(=O)N4CCC(C)CC4)cn3C)CC2)c1C | nt | nt | -22%[46.1 µM] | nt
COc1cccc2c1OCC/C2=N\NC(=O)C(C)Oc1ccc([N+](=O)[O-])cc1 (centres undefined) | 2 | -2%[46.1 µM] | -12% | -12
O=C(COc1ccc(Cl)cc1)Nc1cc(-c2ccccc2)no1 | nt | -3%[46.1 µM] | 10%[46.1 µM] | nt
COc1ccccc1CNS(=O)(=O)c1c(C)[nH]c(C)c1C(=O)N1CCCC1 | -2 | ? | 2%[46.1 µM] | -9
NC(=O)N/N=C/c1ccccc1OC(=O)c1cc2ccccc2oc1=O | 26* | nt | nt | 77*
c1ccc(-c2nnc(-c3ccccn3)nc2NC2CCCCC2)cc1 | 24 | 3.5µM* | 5µM* | 19
Cc1cc(OCC(=O)N(C)C2CCCCC2)cc(C)c1Cl | 42* | nt | nt | 91*
CCOC(=O)/C=C/C(=O)N1CCc2ccccc21 | 13 | -7% | -2% | 36
CCN(C(=O)c1cc2c(=O)n3cccc(C)c3nc2s1)C1CCCCC1 | 15 | 21%[46.1 µM] | 6%[46.1 µM] | 1
SMILES | CHX counter | MARV entry inh | Lassa entry inh | Shiga toxin inh
Cc1cccc(NC(=O)CSc2nsc(SCC(=O)Nc3cccc(C)c3)c2C#N)c1 | 12* | 2% | 2% | 12
Cc1ccc(-c2cc(C(=O)N/N=C/c3ccccc3O)n[nH]2)o1 | 34* | ? | ? | 60*
COc1ccc(CN=C(Nc2ccccc2)SC2CC(=O)NC2=O)cc1 (centres undefined) | 44* | -1%[46.1 µM] | ? | 143*
CCCCn1c(N)c(N(CC)C(=O)CSCC(=O)Nc2ccc(OC)cc2)c(=O)[nH]c1=O | nt | ? | 9% | nt
CN(C)C=Nc1ccc(Cl)c(Cl)c1 | -1 | 2%[46.1 µM] | -13%[46.1 µM] | -8
CN(CC(=O)Nc1ccccc1Cl)C(=O)CSc1nncn1C | nt | ? | -3%[46.1 µM] | nt
CCCn1c(O)c(C=Nc2ccccc2)sc1=S | 36* | -29%[46.1 µM] | -24% | 44*
COc1cccc(-c2noc(C3CCCN(C(=O)Cc4ccccc4)C3)n2)c1 (centres undefined) | 23* | -2% | -22% | 24
CN(C(=O)c1cc(COc2c(F)cccc2F)on1)C1CCOC1 (centres undefined) | 30* | ? | 0% | 32
CCOc1ccc(-n2c(SCc3ccc(C(=O)OC)o3)nc3c([nH]c4ccccc43)c2=O)cc1 | nt | nt | 0%[46.1 µM] | nt
